Results on six molecules are retold here after PubChem BioAssay (NCI).

Structures are written as SMILES. About 83,000 compounds went through this panel and 20% of them were active in at least one assay; those are over-represented in the sample as a whole.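 A percent growth of 40 corresponds to 60% growth inhibition; 0 means no net growth; -100 means all cells died. Active threshold: below 10.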 Values without a mark were called inactive. Calls of active or inactive are those of the source.

Common to all, as to test: NCI-60 one-dose screen, 48 h (100 = growth as untreated, 0 = no growth, -100 = all killed)
The test system of assay [1] is SK-MEL-2 melanoma.
In assay [2] the test system is EKVX NSCLC.
The test system of assay [3] is SN12C renal.
Assay [4] relates to UO-31 renal.
Assay [5] has as its system TK-10 renal.
Assay [6] has as its system ACHN renal.
The test system of assay [7] is CAKI-1 renal.
For assay [8], the system named is A498 renal.
Assay [9] has as its system CCRF-CEM leukemia.
Assay [10] has as its system RPMI-8226 leukemia.
For assay [11], the system named is OVCAR-8 ovarian.
The subject of assay [12] is OVCAR-5 ovarian.
In assay [13] the test system is OVCAR-4 ovarian.
The test system of assay [14] is SK-OV-3 ovarian.
The subject of assay [15] is IGROV1 ovarian.
Assay [16] has as its system OVCAR-3 ovarian.
Assay [17] deals with HS 578T breast.
Assay [18] concerns NCI/ADR-RES ovarian.
Assay [19] relates to MOLT-4 leukemia. Conditions: 10 µM unless noted.
Assay [20] has as its system SR leukemia. Conditions: 10 µM unless noted.

For the molecule `CC/C(=C(/c1ccc(O)cc1)c1ccc(OCCN(C)C(=O)CCOCCNC(=O)Cc2ccc3c(c2)CN([C@@H]2CCC(=O)NC2=O)C3=O)cc1)c1ccccc1`, the growth was 101% in [1] (1 µM); 74.7% in assay [1] (10 µM); 102% in assay [2] (1 µM); 97.8% in assay [2] (10 µM); 89% in [3] (1 µM); 78% in [3] (10 µM). Moreover, the growth in assay [4] (1 µM) is 92%; in assay [4] (10 µM), 86.8%; in [5] (1 µM), 94%; in assay [5] (10 µM), 93.5%; in assay [6] (1 µM), 103%; in assay [6] (10 µM), 101%. Moreover, the growth in assay [7] (1 µM) was 99%; in assay [7] (10 µM), 94.9%; in assay [8] (1 µM), 127%; in assay [8] (10 µM), 97.7%; in assay [9] (1 µM), 3.79% (active); in [9] (10 µM), 22.9%. Also, the growth in assay [10] (1 µM) is 88%; in [10] (10 µM) it was 78.3%; in [11] (1 µM), 87.8%; in [11] (10 µM), 34.7%; in assay [12] (1 µM) it was 97.5%; in assay [12] (10 µM) it was 86.7%. The growth is 102% in assay [13] (1 µM); 75.7% in assay [13] (10 µM); 88.7% in assay [14] (1 µM); 79.6% in assay [14] (10 µM); 57.5% in assay [15] (1 µM); 30.4% in assay [15] (10 µM). In addition, the growth is 102% in [16] (1 µM); 68.4% in assay [16] (10 µM); 61.4% in assay [17] (1 µM); 30.4% in assay [17] (10 µM); 109% in assay [18] (1 µM); 99.6% in [18] (10 µM).

For the molecule `Cc1ccc(S(=O)(=O)N(CCn2ccnc2[N+](=O)[O-])CCn2ccnc2[N+](=O)[O-])cc1`, the growth in [1] (10 µM unless noted) was 105%; in assay [2] (10 µM unless noted), 95.5%; in assay [3] (10 µM unless noted), 105%; in assay [4] (10 µM unless noted), 76.4%; in assay [5] (10 µM unless noted) it was 98.4%; in assay [6] (10 µM unless noted), 101%. Moreover, the growth in [7] (10 µM unless noted) was 89.2%; in assay [8] (10 µM unless noted) it was 112%; in [9] (10 µM unless noted), 100%; in [19], 99.8%; in [20] it was 94.2%; in assay [10] (10 µM unless noted), 102%. The growth in assay [11] (10 µM unless noted) is 101%; in [12] (10 µM unless noted), 103%; in assay [13] (10 µM unless noted), 107%; in [14] (10 µM unless noted), 109%; in [15] (10 µM unless noted), 109%; in assay [16] (10 µM unless noted), 124%. Moreover, the growth in [17] (10 µM unless noted) was 103%; in assay [18] (10 µM unless noted), 104%.

In the case of `CCOc1ccc(-c2cc(-c3cc(C(C)C)c(O)cc3C)nn2-c2ccc(S(N)(=O)=O)cc2)cc1`, the growth in assay [1] (10 µM unless noted) is 54.5%; in assay [2] (10 µM unless noted), 30.9%; in [3] (10 µM unless noted), 30.6%; in [4] (10 µM unless noted) it was 48.6%; in assay [5] (10 µM unless noted) it was 84.2%; in assay [6] (10 µM unless noted), 54.1%. The growth in [7] (10 µM unless noted) is 58.7%; in assay [8] (10 µM unless noted), 98.3%; in [9] (10 µM unless noted), 11.3%; in [19], 11.6%; in assay [20], 5.54% (active); in [10] (10 µM unless noted), 13.8%. The growth was 36.4% in assay [11] (10 µM unless noted); 53% in assay [12] (10 µM unless noted); 29.6% in assay [13] (10 µM unless noted); 55.3% in assay [14] (10 µM unless noted); 80.4% in assay [15] (10 µM unless noted); 36.2% in assay [16] (10 µM unless noted). For the same molecule, the growth is 35.9% in assay [17] (10 µM unless noted) and 4.14% (active) in assay [18] (10 µM unless noted).

With `CC(C)(C)C(=O)c1c2c(c3ccc4c5ccccc5ccc4n13)C(=O)c1ccccc1C2=O`, the growth in assay [1] (10 µM unless noted) is 104%; in assay [2] (10 µM unless noted), 86.2%; in assay [3] (10 µM unless noted), 99%; in assay [4] (10 µM unless noted) it was 67.9%; in assay [5] (10 µM unless noted) it was 118%; in [6] (10 µM unless noted), 79.2%. Further, the growth was 85.4% in assay [7] (10 µM unless noted); 188% in assay [8] (10 µM unless noted); 99.7% in assay [9] (10 µM unless noted); 94.3% in assay [19]; 85.5% in assay [20]; 96.6% in assay [10] (10 µM unless noted). Besides, the growth in [11] (10 µM unless noted) is 96.3%; in [12] (10 µM unless noted), 116%; in assay [13] (10 µM unless noted), 71.2%; in assay [14] (10 µM unless noted), 118%; in assay [15] (10 µM unless noted) it was 95.7%; in assay [16] (10 µM unless noted), 94.4%. Also, the values for the growth in assay [17] (10 µM unless noted) and in assay [18] (10 µM unless noted) were 100% and 95.5%, respectively.

On to `CN(C(=O)CN1C(=O)/C(=C/c2ccco2)SC1=S)C1CCS(=O)(=O)C1` (stereo unspecified), for which the growth in [1] (10 µM unless noted) is 98.5%; in assay [2] (10 µM unless noted), 97.9%; in assay [3] (10 µM unless noted) it was 104%; in [4] (10 µM unless noted), 87.8%; in [5] (10 µM unless noted) it was 122%; in assay [6] (10 µM unless noted) it was 106%. Besides, the growth in [7] (10 µM unless noted) is 93.5%; in assay [8] (10 µM unless noted), 103%; in [9] (10 µM unless noted), 80.3%; in [19] it was 100%; in assay [20] it was 84.8%; in assay [10] (10 µM unless noted) it was 98%. For the same molecule, the growth in [11] (10 µM unless noted) is 96%; in assay [12] (10 µM unless noted), 111%; in assay [13] (10 µM unless noted), 106%; in assay [14] (10 µM unless noted), 91.3%; in [15] (10 µM unless noted) it was 116%; in assay [16] (10 µM unless noted), 99.9%. For the same molecule, the values for the growth in [17] (10 µM unless noted) and in assay [18] (10 µM unless noted) were 111% and 96.4%, respectively.

For the molecule `COc1ccc(C(=O)NNC(=O)CSc2nc3sc4c(c3c(=O)n2-c2ccc(Cl)cc2)CCCC4)cc1`, the growth was 92.2% in assay [1] (10 µM unless noted); 55.1% in assay [2] (10 µM unless noted); 29.5% in [3] (10 µM unless noted); 65.1% in [4] (10 µM unless noted); 143% in [5] (10 µM unless noted); 85.7% in [6] (10 µM unless noted). Further, the growth in assay [7] (10 µM unless noted) was 74%; in assay [8] (10 µM unless noted), 124%; in assay [9] (10 µM unless noted), 70.4%; in assay [19] it was 63.7%; in assay [20] it was 48.2%; in assay [10] (10 µM unless noted) it was 79%. The growth was 24.3% in [11] (10 µM unless noted); 78.9% in [12] (10 µM unless noted); 78.6% in assay [13] (10 µM unless noted); 70.4% in assay [14] (10 µM unless noted); 89.2% in assay [15] (10 µM unless noted); 106% in assay [16] (10 µM unless noted). Moreover, the growth in assay [17] (10 µM unless noted) is 60.4%; in assay [18] (10 µM unless noted), 56.9%.
